12-hLO inh: inhibitors of human 12-lipoxygenase (ALOX12). purified 12-hLO, xylenol orange hydroperoxide absorbance. Potency, µM (top dose mostly 57.1 µM), inactives show at the top dose activity change, negative = inhibition, usual class: inhibitors. AID 1452. hit rate 0.12% among 150,000; also: potency is read from the fitted curve at half-maximal effect; nearly all actives have a fitted effect of over 55% in size
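Hydroperoxide formation by human 12-lipoxygenase from 40 uM arachidonic acid was followed colorimetrically via ferric-xylenol orange complex, using the 573/405 nm absorbance ratio. Enzyme concentration was 150 nM, with 30 min reaction at room temperature.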
GLA inh pH 4.5: inhibitors of human alpha-galactosidase A at pH 4.5 | P06280 | activity change, negative = inhibition, % at 105 µM | purified enzyme, 4-MU-alpha-Gal fluorescence, pH 4.5 | 230,000 tested, under 10 active;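 also: 0% = full activity with enzyme and -100% = basal without enzyme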
GLA spleen mod: inhibitors or activators of human alpha-galactosidase in spleen homogenate. P06280. human spleen homogenate, 4MU-alpha-Gal fluorescence, 40 min. Potency, µM (titrated, usually from 80 µM), inactives show at the highest dose activity change, negative = inhibition, usual class: inhibitors. hit rate 0.008% among 240,000;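 also: potency is read from the fitted curve at half-maximal effect; 0% = enzyme with vehicle and -100% = no enzyme basal signal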
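Human spleen homogenate (1 ug) was the enzyme source, with 4-methylumbelliferyl-alpha-D-galactopyranoside (1 mM final) in pH 5.0 citrate buffer with 0.01% Tween-20. Compounds were titrated; after 40 min at 37C, NaOH/glycine stop, 4-MU fluorescence read; AC50 from Hill fits.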
PNC inhibitor: inhibitors of perinucleolar compartment assembly; activity change (PNC), negative = inhibition, % at 10 µM; AID 2417; PC3M PTB-GFP, PNC prevalence imaging, 16 h; stronger effect = lower value; hit rate 3.1% among 140,000;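 active = readout at or below -70, meaning at least 70% loss of cells showing the perinucleolar compartment, a nuclear body marking cancer cells; inconclusive = readout between -30 and a set limit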;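 also: plate controls were DMSO wells for no effect and camptothecin positive control wells for full effect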
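Read-out is percentage of cells bearing a perinucleolar compartment, from automated 20x imaging of fixed, Hoechst-stained PC3M PTB-GFP cells. Cells were seeded 4 h, then exposed 16 h to compound (23 nl of library stock) in duplicate plates.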
HPGD block: blocks human HPGD enzyme activity. AID 894. hit rate 4.3% among 150,000. Potency, µM, for the others: top-dose activity change, negative = inhibition, hits mostly inhibitors. P15428. purified HPGD, NADH fluorescence kinetic, PGE2 substrate; active = well fitted inhibition curve with a large enough effect, not every such curve was filed as active; inconclusive = small, poorly fitted or top-dose-only effect, or another doubt; inactive = no such curve, though single readings can be large or run the other way; also: potency is read from the fitted curve at half-maximal effect
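NADH formation kinetics: reaction with 30 uM PGE2 and 1 mM NAD+ (final), 20 nM enzyme, Tris-HCl pH 8 with Tween 20, after 15 min compound preincubation at room temperature. Fluorescence change, last versus first of five reads.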
ALDH1A1 inh: blocks purified human ALDH1A1 activity. Purified ALDH1A1, NADH fluorescence, propionaldehyde substrate. Potency, µM (series often up to 75.3 µM), for inactives: top-dose activity, negative = inhibition, most hits filed as inhibitors. hit rate 7.3% among 220,000. AID 1030; active = well fitted inhibition curve with a large enough effect, not every such curve was filed as active; inconclusive = small, poorly fitted or top-dose-only effect, or another doubt; inactive = no such curve, though single readings can be large or run the other way;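 also: potency is read from the fitted curve at half-maximal effect; plate controls were no enzyme wells and a reference inhibitor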
Target sequence (P00352 whole entry, looked up): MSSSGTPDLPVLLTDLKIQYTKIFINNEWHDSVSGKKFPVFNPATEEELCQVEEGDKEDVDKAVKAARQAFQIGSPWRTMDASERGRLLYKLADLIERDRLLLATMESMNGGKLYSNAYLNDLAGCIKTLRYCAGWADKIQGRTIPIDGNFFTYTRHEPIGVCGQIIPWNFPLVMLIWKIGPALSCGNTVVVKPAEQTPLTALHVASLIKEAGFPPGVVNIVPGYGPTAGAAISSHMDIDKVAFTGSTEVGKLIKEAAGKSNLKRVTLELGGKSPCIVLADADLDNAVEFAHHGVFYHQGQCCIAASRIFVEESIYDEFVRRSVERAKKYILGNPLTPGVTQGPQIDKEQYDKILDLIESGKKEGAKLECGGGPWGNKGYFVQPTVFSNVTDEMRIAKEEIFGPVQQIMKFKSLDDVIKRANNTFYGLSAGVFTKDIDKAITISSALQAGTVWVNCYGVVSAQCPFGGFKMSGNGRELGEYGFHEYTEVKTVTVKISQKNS
Numbers without * were called inactive; ? = inconclusive; . = no result given; [ ] = dose if it differs, or a comment. A selection: hits, their analogues and other compounds. The true share with any hit is near 10%. Unless noted, calls follow the shape of the dose curve; as a rule, active = well fitted curve in the direction sought with a large enough effect; inconclusive = small, poorly fitted or top-dose-only effect, or another doubt; inactive = no such curve, though single readings can be large; an effect the other way counts as inactive or inconclusive. Unless noted, % is scaled to controls: 0 for no effect and ±100 for the full control effect.

SMILES | 12-hLO inh | GLA inh pH 4.5 | GLA spleen mod | PNC inhibitor | HPGD block | ALDH1A1 inh
Cc1cc(C)n(C(=O)CNC(=O)COc2ccccc2)n1 | -2% | -6 | 4% | -9 | 32µM* | 11%
CCOC(=O)c1ccc(-n2c(C)nc3c(cnn3-c3ccc(Cl)cc3)c2=O)cc1 | 2% | 2 | 5% | -3 | 0% | -1%
CCc1nnc(NS(=O)(=O)c2ccc(N=Cc3c(C)[nH]n(-c4cccc(Cl)c4)c3=O)cc2)s1 | 22% | -2 | -3% | ? | 13µM* | ?
O=C(C1=C[C@H](c2csc3ccccc23)C[C@H](OCc2ccc(CO)cc2)O1)N1CCN(Cc2ccccc2)CC1 | . | -2 | -6% | . | . | ?
COC(=O)c1cc(NC(=O)c2cc(C)oc2C)cc(C(=O)OC)c1 | 0% | -3 | -6% | -100* | -21% | 25µM*
Cc1ccc(N2C(=O)[C@@H]3C(c4ccc(F)cc4)=NO[C@@H]3C2=O)cc1 | -1% | 2 | 3% | -95* | -3% | 7%
CC(=O)NCCNc1nc(-c2ccc3c(c2)OCO3)nc2ccccc12 | . | . | 3% | . | . | ?
Cc1nn(-c2ccccc2)c(C)c1/C=N/n1c(-c2ccc(C(C)(C)C)cc2)n[nH]c1=S | -27% | 7 | 3% | 43 | ? | -8%
O=C(c1ccco1)N1N=C(c2ccccc2)CC1c1ccc2nccnc2c1 (stereo not drawn) | . | -2 | 3% | . | . | .
O=C(NCCc1ccccc1)NC1CCCCC1 | -1% | 1 | -3% | ? | -8% | 16%
O=C(O)c1oc(C(=O)O)c(C(=O)O)c1C(=O)O | 1%[11.4 µM] | . | . | . | -4% | 9%[13.5 µM]
Cc1cccc(C(=O)Oc2csc(=S)n2C(=O)c2cccc(C)c2)c1 | 5% | 1 | -5% | -2 | 14µM* | 8.9µM*
O=C(NCc1ccccc1)C1=C[C@@H](c2coc3ccccc3c2=O)C[C@@H](OCCCCO)O1 | . | -1 | 0% | . | . | ?
C#CCCCO/N=C1/C[C@@H](O)[C@@H](O)[C@@H]2[C@@H]3C(=O)N(CCC(=O)OCC)C(=O)[C@H]3CC[C@H]12 | . | . | 0%[17.5 µM] | . | . | 6%[13.5 µM]
Cn1c(-c2nnn(-c3ccc(F)cc3)n2)cc2ccccc21 | . | -1 | 2% | . | . | ?
NC(C(=O)O)c1ccc(P(=O)(O)O)cc1 (stereo not drawn) | . | . | 8% | . | . | 5%
N=C(N)S[C@H]1c2ccccc2-c2cc([N+](=O)[O-])ccc21 | -1%[11.4 µM] | . | . | . | -13% | -17%[13.5 µM]
CC(C)(C)CC(C)(C)c1cc(O)c(O)c(CN2CCCCC2)c1 | -19%[11.4 µM] | . | . | . | -23% | ?
COC(=O)[C@@H]1C[C@H]1[C@@H](NS(=O)(=O)c1ccc(-c2ccccc2)cc1)c1ccccc1 | 1% | -11 | 7% | . | -7% | -5%
O=C(NC(NNc1ccc([N+](=O)[O-])cc1)(C(F)(F)F)C(F)(F)F)c1ccc(F)cc1 | -12% | -11 | 5% | -20 | 32µM* | ?
COCc1cc(C)nc(SCC(=O)c2ccc(O)c(O)c2)c1C#N | -22% | 3 | -3% | 33 | 16µM* | -13%
Clc1ccc(CN2CCN(/N=C/c3ccco3)CC2)cc1 | . | 3 | 5% | . | . | ?
Cc1ccc(F)c(C2C3C=CCCC3(C)C(=O)N2Cc2ccccc2)c1 (stereo not drawn) | . | . | -10% | . | . | .
Cc1ccc(S(=O)(=O)/N=C/c2ccc(N(C)C)cc2)cc1 | -2% | -6 | 0% | 29 | -17% | 13µM*
O=C(Nc1ccc(N2CCCCC2)c(Cl)c1)c1ncn[nH]1 | -6% | 6 | 1% | ? | 13µM* | -6%
SMILES | 12-hLO inh | GLA inh pH 4.5 | GLA spleen mod | PNC inhibitor | HPGD block | ALDH1A1 inh
COC(=O)c1cn(C(=O)c2ccccc2)c2ccccc12 | . | -5 | 1% | . | . | 6.3µM*
CCn1c(CSc2nc(C)cc(C)n2)nnc1SCC(=O)Nc1cccc2ccccc12 | -1% | -4 | -16% | -107* | 4% | -3%
COc1ccc(-n2c(-c3ccccc3)cc3c2CCCC3=O)cc1 | -12% | 10 | -4% | -2 | ? | 16µM*
COc1ccccc1NC(=O)Cn1c(O)c(N=NC(=O)c2ccccc2O)c2ccccc21 | . | -4 | -4% | . | . | 1.6µM*
NNC(=O)CSCc1nc(-c2ccc(Cl)cc2)cs1 | . | -4 | 6% | . | . | 0.71µM*
O=C(NC(=S)Nc1ccc(N2CCOCC2)cc1)c1ccco1 | -1% | 3 | -22% | -3 | 22µM* | ?
COc1ccccc1NS(=O)(=O)c1cc(NC(C)=O)ccc1N1CCCCC1 | . | -7 | 1% | . | . | 8.9µM*
c1ccc(-c2n[nH]c3c2oc2ccccc23)cc1 | -1%[0.00818 µM] | 4 | -1% | . | -23% | -4%
C=C1C2CC[C@@]3(C)C(c4ccoc4)OC(=O)C[C@@]13OC1CC(OC(C)=O)C(C)(C)C(CC(=O)OC)[C@@]12C (stereo partly drawn) | -11% | -6 | 5% | . | -3% | 8%
C=CCN=C1SC(CC)C(=O)N1S(=O)(=O)c1ccc(C)cc1 (stereo not drawn) | -7% | 1 | -5% | -1 | -5% | 6.3µM*
O=C(NCCc1ccc(Cl)cc1)C1CCN(S(=O)(=O)c2cccs2)CC1 | 2% | 5 | 6% | 25 | 4% | ?
CC1(C)CC2C1CCC1(C)OC1CCC2(C)O (stereo not drawn) | 4% | -1 | -1% | . | -2% | 5%
Cc1ccc(S(=O)(=O)Nc2ccc(C(OC(=O)c3ccccc3[N+](=O)[O-])(C(F)(F)F)C(F)(F)F)cc2)cc1 | -16% | 6 | 1% | -108* | -25% | ?
Cc1ccccc1-c1nccc(NCc2cccnc2)n1 | . | . | -2% | . | . | ?
CCC(C)Oc1nc2c(c(=O)n(C)c(=O)n2C)n1C (stereo not drawn) | . | -9 | 6% | . | . | 11%
NC(=O)Nc1cccc2ccccc12 | 3% | 3 | 6% | -105* | -15% | -4%
Cc1ccc(C2CC2c2n[nH]c(=S)n2-c2ccc(C)cc2)cc1 (stereo not drawn) | -13% | -12 | -1% | -27 | ? | ?
CCC(c1nnnn1Cc1ccccc1)N1CCN(C(=O)c2ccco2)CC1 (stereo not drawn) | 0% | 6 | 4% | ? | -8% | 6.3µM*
COc1ccc(-c2[nH]ncc2CN2CCC(c3ccncc3)CC2)cc1F | . | -3 | 0% | . | . | .
O=C(CCNS(=O)(=O)c1cccc2nonc12)NC1CCCCCC1 | . | 1[21.1 µM] | -1% | . | . | 25µM*
Cc1ccccc1NN=Nc1nc2c([nH]1)c(=O)n(C)c(=O)n2C | -1% | 4 | 5% | 0 | ? | ?
COc1cccc(C2Nc3c(F)cc(Br)cc3C3C=CCC32)c1OC (stereo not drawn) | -4% | -10 | 5% | 21 | -12% | 6%

Screening data (PubChem BioAssay)
